# Test results as given in the supplement of paper PMC12282887.
# ± gives the standard deviation of the averaged measurements.
# Legend:
# Assay in all cases: promoter activity interaction Z-score (Lux/OD deviation from empty-vector control); higher = stronger promoter induction by the compound
# [1] = system: E. coli BW25113 soxSp lux reporter
# Summary of the method: (§1)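 Wild-type E. coli BW25113 and three single-gene deletion strains, each carrying a low-copy luxCDABE promoter reporter, were grown at 37°C in 40 µl LB Lennox per well of a 384-well plate. Every compound was applied at four 1:2 dilutions in biological duplicates, and OD600 and luminescence were read every 30 min for 12 h. Integration covered 0–8 h for wild type and 1–9 h for deletion strains, and wells under 10% of the median growth value were removed. Scores are Z-transformed residuals of growth-normalised luminescence fitted against a control.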
# [2] = system: E. coli BW25113 tolCp lux reporter
# Summary of the method: as §1
# [3] = system: E. coli BW25113 acrABp lux reporter
# Summary of the method: as §1
# [4] = system: E. coli BW25113 marRABp lux reporter
# Summary of the method: as §1
# [5] = system: E. coli BW25113 micFp lux reporter
# Summary of the method: as §1
# [6] = system: E. coli BW25113 ompFp lux reporter
# Summary of the method: as §1
# [7] = system: E. coli BW25113 robp lux reporter
# Summary of the method: as §1
# [8] = 34.3 µg/ml, genetic background: Δrob
# [9] = 34.3 µg/ml, genetic background: ΔsoxS
# [10] = 68.6 µg/ml, genetic background: wild type
# [11] = 68.6 µg/ml, genetic background: ΔmarA
# [12] = 68.6 µg/ml, genetic background: Δrob
# [13] = 68.6 µg/ml, genetic background: ΔsoxS
# [14] = 1.7 µg/ml, genetic background: wild type
# [15] = 1.7 µg/ml, genetic background: ΔmarA
# [16] = 1.7 µg/ml, genetic background: Δrob
# [17] = 1.7 µg/ml, genetic background: ΔsoxS
# [18] = 3.5 µg/ml, genetic background: wild type
# [19] = 3.5 µg/ml, genetic background: ΔmarA
# [20] = 3.5 µg/ml, genetic background: Δrob
# [21] = 3.5 µg/ml, genetic background: ΔsoxS
# [22] = 6.9 µg/ml, genetic background: wild type
# [23] = 6.9 µg/ml, genetic background: ΔmarA
# [24] = 6.9 µg/ml, genetic background: Δrob
# [25] = 6.9 µg/ml, genetic background: ΔsoxS
# [26] = 13.9 µg/ml, genetic background: wild type
# [27] = 13.9 µg/ml, genetic background: ΔmarA
# [28] = 13.9 µg/ml, genetic background: Δrob
# [29] = 13.9 µg/ml, genetic background: ΔsoxS
smiles,measurement,setting,value
Nc1ccc(C(=O)O)cc1 [4-Aminobenzoic acid],promoter activity interaction Z-score,[1]; [8],0.48 ± 0.11
same,promoter activity interaction Z-score,[1]; [9],0.363 ± 0.93
same,promoter activity interaction Z-score,[1]; [10],-0.597 ± 0.028
same,promoter activity interaction Z-score,[1]; [11],0.693 ± 0.26
same,promoter activity interaction Z-score,[1]; [12],0.532 ± 0.4
same,promoter activity interaction Z-score,[1]; [13],-0.372 ± 0.24
same,promoter activity interaction Z-score,"[2]; 8.6 µg/ml, genetic background: wild type",-0.592 ± 1.1
same,promoter activity interaction Z-score,"[2]; 8.6 µg/ml, genetic background: ΔmarA",0.924 ± 0.68
same,promoter activity interaction Z-score,"[2]; 8.6 µg/ml, genetic background: Δrob",-0.26 ± 0.81
same,promoter activity interaction Z-score,"[2]; 8.6 µg/ml, genetic background: ΔsoxS",0.91 ± 0.25
same,promoter activity interaction Z-score,"[2]; 17.1 µg/ml, genetic background: wild type",-0.356 ± 1
same,promoter activity interaction Z-score,"[2]; 17.1 µg/ml, genetic background: ΔmarA",0.371 ± 2.1
same,promoter activity interaction Z-score,"[2]; 17.1 µg/ml, genetic background: Δrob",0.781 ± 1.4
same,promoter activity interaction Z-score,"[2]; 17.1 µg/ml, genetic background: ΔsoxS",-0.463 ± 0.096
same,promoter activity interaction Z-score,"[2]; 34.3 µg/ml, genetic background: wild type",0.348 ± 0.41
same,promoter activity interaction Z-score,"[2]; 34.3 µg/ml, genetic background: ΔmarA",0.458 ± 1.9
same,promoter activity interaction Z-score,[2]; [8],0.119 ± 0.56
same,promoter activity interaction Z-score,[2]; [9],1.86 ± 0.96
same,promoter activity interaction Z-score,[2]; [10],0.28 ± 0.49
same,promoter activity interaction Z-score,[2]; [11],2.27 ± 0.56
same,promoter activity interaction Z-score,[2]; [12],0.498 ± 0.67
same,promoter activity interaction Z-score,[2]; [13],1.22 ± 0.073
NC(=O)c1cc[n+](CC2=C(C(=O)[O-])N3C(=O)[C@@H](NC(=O)[C@@H](c4ccccc4)S(=O)(=O)O)[C@H]3SC2)cc1 [Cefsulodin],promoter activity interaction Z-score,[3]; [14],0.269 ± 0.15
same,promoter activity interaction Z-score,[3]; [15],0.601 ± 0.24
same,promoter activity interaction Z-score,[3]; [16],-0.158 ± 0.15
same,promoter activity interaction Z-score,[3]; [17],-0.315 ± 0.077
same,promoter activity interaction Z-score,[3]; [18],0.0267 ± 0.076
same,promoter activity interaction Z-score,[3]; [19],0.343 ± 0.28
same,promoter activity interaction Z-score,[3]; [20],0.17 ± 0.29
same,promoter activity interaction Z-score,[3]; [21],-0.28 ± 0.31
same,promoter activity interaction Z-score,[3]; [22],0.306 ± 0.13
same,promoter activity interaction Z-score,[3]; [23],-0.189 ± 0.29
same,promoter activity interaction Z-score,[3]; [24],-0.455 ± 0.052
same,promoter activity interaction Z-score,[3]; [25],-0.399 ± 0.055
same,promoter activity interaction Z-score,[3]; [26],0.379 ± 0.28
same,promoter activity interaction Z-score,[3]; [27],-0.532 ± 0.81
same,promoter activity interaction Z-score,[3]; [28],0.198 ± 0.17
same,promoter activity interaction Z-score,[3]; [29],0.0814 ± 0.14
same,promoter activity interaction Z-score,[4]; [14],0.0888 ± 0.07
same,promoter activity interaction Z-score,[4]; [15],-0.156 ± 0.32
same,promoter activity interaction Z-score,[4]; [16],-0.151 ± 0.05
same,promoter activity interaction Z-score,[4]; [17],-0.273 ± 0.013
same,promoter activity interaction Z-score,[4]; [18],0.026 ± 0.046
same,promoter activity interaction Z-score,[4]; [19],-0.154 ± 0.15
same,promoter activity interaction Z-score,[4]; [20],-0.188 ± 0.075
same,promoter activity interaction Z-score,[4]; [21],-0.12 ± 0.063
same,promoter activity interaction Z-score,[4]; [22],-0.199 ± 0.15
same,promoter activity interaction Z-score,[4]; [23],-0.257 ± 0.49
same,promoter activity interaction Z-score,[4]; [24],-0.271 ± 0.049
same,promoter activity interaction Z-score,[4]; [25],-0.324 ± 0.025
same,promoter activity interaction Z-score,[4]; [26],1.24 ± 1.6
same,promoter activity interaction Z-score,[4]; [27],0.729 ± 0.25
same,promoter activity interaction Z-score,[4]; [28],0.241 ± 0.029
same,promoter activity interaction Z-score,[4]; [29],0.341 ± 0.012
same,promoter activity interaction Z-score,[5]; [14],0.14 ± 0.014
same,promoter activity interaction Z-score,[5]; [15],-0.0463 ± 0.21
same,promoter activity interaction Z-score,[5]; [16],0.0953 ± 0.35
same,promoter activity interaction Z-score,[5]; [17],-0.338 ± 0.047
same,promoter activity interaction Z-score,[5]; [18],0.0738 ± 0.052
same,promoter activity interaction Z-score,[5]; [19],-0.0526 ± 0.14
same,promoter activity interaction Z-score,[5]; [20],-0.0549 ± 0.0043
same,promoter activity interaction Z-score,[5]; [21],-0.224 ± 0.027
same,promoter activity interaction Z-score,[5]; [22],0.373 ± 0.2
same,promoter activity interaction Z-score,[5]; [23],-0.161 ± 0.17
same,promoter activity interaction Z-score,[5]; [24],0.046 ± 0.26
same,promoter activity interaction Z-score,[5]; [25],-0.32 ± 0.14
same,promoter activity interaction Z-score,[5]; [26],0.27 ± 0.18
same,promoter activity interaction Z-score,[5]; [27],-0.237 ± 0.007
same,promoter activity interaction Z-score,[5]; [28],-0.0142 ± 0.099
same,promoter activity interaction Z-score,[5]; [29],-0.324 ± 0.022
same,promoter activity interaction Z-score,[6]; [14],0.0922 ± 0.034
same,promoter activity interaction Z-score,[6]; [15],-0.437 ± 0.1
same,promoter activity interaction Z-score,[6]; [16],0.00718 ± 0.63
same,promoter activity interaction Z-score,[6]; [17],-0.453 ± 0.23
same,promoter activity interaction Z-score,[6]; [18],0.101 ± 0.094
same,promoter activity interaction Z-score,[6]; [19],0.0789 ± 0.37
same,promoter activity interaction Z-score,[6]; [20],-0.19 ± 0.099
same,promoter activity interaction Z-score,[6]; [21],-0.294 ± 0.097
same,promoter activity interaction Z-score,[6]; [22],0.254 ± 0.0045
same,promoter activity interaction Z-score,[6]; [23],-0.42 ± 0.15
same,promoter activity interaction Z-score,[6]; [24],-0.561 ± 0.17
same,promoter activity interaction Z-score,[6]; [25],-0.258 ± 0.67
same,promoter activity interaction Z-score,[6]; [26],2.4 ± 0.66
same,promoter activity interaction Z-score,[6]; [27],1.43 ± 0.62
same,promoter activity interaction Z-score,[6]; [28],1.29 ± 0.045
same,promoter activity interaction Z-score,[6]; [29],0.329 ± 1.2
same,promoter activity interaction Z-score,[7]; [14],0.353 ± 0.3
same,promoter activity interaction Z-score,[7]; [15],-0.684 ± 0.45
same,promoter activity interaction Z-score,[7]; [16],-0.402 ± 0.66
same,promoter activity interaction Z-score,[7]; [17],-0.564 ± 0.41
same,promoter activity interaction Z-score,[7]; [18],0.22 ± 0.28
same,promoter activity interaction Z-score,[7]; [19],-0.459 ± 0.031
same,promoter activity interaction Z-score,[7]; [20],-0.153 ± 0.28
same,promoter activity interaction Z-score,[7]; [21],-0.0266 ± 0.11
same,promoter activity interaction Z-score,[7]; [22],0.775 ± 0.033
same,promoter activity interaction Z-score,[7]; [23],-1.06 ± 0.66
same,promoter activity interaction Z-score,[7]; [24],-0.421 ± 0.63
same,promoter activity interaction Z-score,[7]; [25],-0.255 ± 0.017
same,promoter activity interaction Z-score,[7]; [26],-0.0503 ± 0.35
same,promoter activity interaction Z-score,[7]; [27],-0.32 ± 0.51
same,promoter activity interaction Z-score,[7]; [28],-0.936 ± 0.25
same,promoter activity interaction Z-score,[7]; [29],-1.59 ± 0.21
same,promoter activity interaction Z-score,[1]; [14],0.243 ± 0.14
same,promoter activity interaction Z-score,[1]; [15],0.0161 ± 0.021
same,promoter activity interaction Z-score,[1]; [16],0.337 ± 0.44
same,promoter activity interaction Z-score,[1]; [17],-0.145 ± 0.16
same,promoter activity interaction Z-score,[1]; [18],0.223 ± 0.013
same,promoter activity interaction Z-score,[1]; [19],0.0152 ± 0.069
same,promoter activity interaction Z-score,[1]; [20],0.186 ± 0.38
same,promoter activity interaction Z-score,[1]; [21],0.0422 ± 0.085
same,promoter activity interaction Z-score,[1]; [22],0.195 ± 0.0077
same,promoter activity interaction Z-score,[1]; [23],-0.0335 ± 0.17
same,promoter activity interaction Z-score,[1]; [24],0.0477 ± 0.44
same,promoter activity interaction Z-score,[1]; [25],-0.0923 ± 0.35
same,promoter activity interaction Z-score,[1]; [26],0.167 ± 0.16
same,promoter activity interaction Z-score,[1]; [27],-0.302 ± 0.11
same,promoter activity interaction Z-score,[1]; [28],-0.117 ± 0.011
same,promoter activity interaction Z-score,[1]; [29],-0.0117 ± 0.15
same,promoter activity interaction Z-score,[2]; [14],0.715 ± 0.94
same,promoter activity interaction Z-score,[2]; [15],-0.256 ± 0.052
same,promoter activity interaction Z-score,[2]; [16],0.191 ± 0.14
same,promoter activity interaction Z-score,[2]; [17],-1.1 ± 0.63
same,promoter activity interaction Z-score,[2]; [18],-0.195 ± 0.71
same,promoter activity interaction Z-score,[2]; [19],-0.0142 ± 0.11
same,promoter activity interaction Z-score,[2]; [20],0.0051 ± 0.65
same,promoter activity interaction Z-score,[2]; [21],-0.229 ± 0.0049
same,promoter activity interaction Z-score,[2]; [22],0.976 ± 0.34
same,promoter activity interaction Z-score,[2]; [23],-0.562 ± 0.45
same,promoter activity interaction Z-score,[2]; [24],-0.0786 ± 0.68
same,promoter activity interaction Z-score,[2]; [25],-0.444 ± 0.1
same,promoter activity interaction Z-score,[2]; [26],-0.259 ± 0.34
same,promoter activity interaction Z-score,[2]; [27],-0.283 ± 0.28
same,promoter activity interaction Z-score,[2]; [28],-0.0472 ± 0.28
same,promoter activity interaction Z-score,[2]; [29],-0.088 ± 0.34
